In PubChem BioAssay (NCATS):
Results filed as inconclusive are left out. Active and inactive are the calls of the source. Unless noted, calls follow the shape of the dose curve; as a rule, active = well fitted curve in the direction sought with a large enough effect; inconclusive = small, poorly fitted or top-dose-only effect, or another doubt; inactive = no such curve, though single readings can be large; an effect the other way counts as inactive or inconclusive.

What was measured:
[1] = molecular target: Pyruvate kinase PKM (Homo sapiens) (UniProt P14618); test: qHTS Assay for Activators of Human Muscle Pyruvate Kinase (AID 954; active = well fitted curve in the direction sought with a large enough effect, not every such curve was filed as active)
Pyruvate kinase PKM (Homo sapiens), sequence (P14618 whole entry, looked up): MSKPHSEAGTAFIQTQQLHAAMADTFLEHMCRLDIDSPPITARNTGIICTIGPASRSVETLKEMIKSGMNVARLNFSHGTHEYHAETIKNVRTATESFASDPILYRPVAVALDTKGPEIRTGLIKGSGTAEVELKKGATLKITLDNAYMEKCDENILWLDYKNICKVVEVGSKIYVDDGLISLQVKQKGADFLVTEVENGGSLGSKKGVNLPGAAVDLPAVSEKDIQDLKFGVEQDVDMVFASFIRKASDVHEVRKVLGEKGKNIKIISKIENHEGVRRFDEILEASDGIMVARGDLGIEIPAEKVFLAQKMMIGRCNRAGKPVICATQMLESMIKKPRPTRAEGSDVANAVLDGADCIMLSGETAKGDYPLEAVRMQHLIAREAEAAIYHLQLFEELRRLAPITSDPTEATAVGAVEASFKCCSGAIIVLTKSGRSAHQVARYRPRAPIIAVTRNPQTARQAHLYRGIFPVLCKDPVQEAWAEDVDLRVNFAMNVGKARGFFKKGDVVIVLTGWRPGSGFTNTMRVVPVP
Method in brief: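 PKM2, human, >95% pure, 0.1 nM; PEP 0.5 mM (Km), ADP 0.1 mM; 50 mM imidazole pH 7.2, 50 mM KCl, 0.01% Tween 20, 0.05% BSA; 1 h RT; luciferase luminescence readout.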

[2] = Cell Viability - LYMP1-002 - Assay at 16 hr (AID 948)
Method in brief: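 ATP luminescence (CellTiter-Glo) was measured after 16 hr compound exposure at 37 C of 2500 lymphoblastoid LYMP1-002 cells per well. Concentration-response curves were fitted with the Hill equation to give AC50.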

[3] = MultiTox-Fluor Cytotoxicity Assay - LYMP1-002 - Live Cells (AID 955);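 also: cells exposed to compound for 16 hours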
Method in brief: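 After 16 h compound exposure at 37 C, live LYMP1-002 lymphoblastoid cells (2500/well) were quantified by cleavage of cell-permeant GF-AFC substrate, read at 405/510 nm after 60 min. Concentration-response fitted with Hill equation for AC50.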

[4] = MultiTox-Fluor Cytotoxicity Assay - LYMP1-002 - Dead Cells (AID 960); also: nearly all actives have a fitted effect of over 60% in size
Method in brief: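 Dead-cell fluorescence (Ex/Em 485/520) after 16 h compound exposure at 37 C of LYMP1-002 lymphoblastoid cells in complete medium; AC50 by Hill equation, with data scaled between DMSO and 15 uM tetraoctylammonium bromide.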

[5] = MultiTox-Fluor Cytotoxicity Assay - LYMP1-003 - Live Cells (AID 962);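 also: cells exposed to compound for 16 hours at 37 °C; cytotoxic hits lower the live-cell protease signal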
Method in brief: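 Live-cell protease activity (GF-AFC substrate, 405/510 nm, 60 min at room temperature) after 16 h, 37 C compound exposure of human lymphoblastoid LYMP1-003 cells; concentration-response fitted to the Hill equation for AC50.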

[6] = Cell Viability - LYMP1-003 - Assay at 24 hr (AID 963)
Method in brief: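 Concentration-response qHTS: ATP loss measured by CellTiter-Glo luminescence after 24 h compound exposure at 37 C. Cells were LYMP1-003 human lymphoblastoid, 2500 per well. AC50 derived via standard Hill equation modeling.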

[7] = MultiTox-Fluor Cytotoxicity Assay - LYMP1-003 - Dead Cells (AID 961); also: nearly all actives have a fitted effect of over 70% in size
Method in brief: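 LYMP1-003 lymphoblastoid, 2500 cells/well, 5 hr settle then 16 hr cpd at 37 C; MultiTox-Fluor reagent 60 min RT; Ex/Em 485/520 dead-cell signal; norm. DMSO = 0%, 15 uM tetraoctylammonium bromide = 100%; Hill AC50.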

[8] = Cell Viability - LYMP1-003 - Assay at 40 hr (AID 964); also: series mostly up to about 92 µM; nearly all actives have a fitted effect of over 60% in size
Method in brief: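 Viability is taken as cellular ATP, read by CellTiter-Glo luminescence after 40 h of compound exposure at 37 C. Cells: human lymphoblastoid line LYMP1-003 at 2500/well; AC50 values derived by Hill-equation fitting of concentration-response data.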

[9] = Cell Viability - LYMP2-003 (AID 965);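 also: cells exposed to compounds for 24 h before reading; nearly all actives have a fitted effect of over 50% in size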
Method in brief: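 CellTiter-Glo luminescence quantified ATP loss after 24 h compound treatment of LYMP2-003 lymphoblastoid cells at 37 C. Titration series were fitted with the standard Hill equation to give AC50.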

[10] = Cell Viability - LYMP2-004 (AID 966); also: nearly all actives have a fitted effect of over 65% in size
Method in brief: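 AC50 values come from Hill modelling of concentration-dependent loss of intracellular ATP, measured by CellTiter-Glo luminescence. Human LYMP2-004 lymphoblastoid cells (2500/well) were exposed to compound for 24 h at 37 C.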

[11] = Cell Viability - LYMP2-005 (AID 967); also: series mostly up to about 92 µM
Method in brief: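 LYMP2-005 human lymphoblastoid cells (2500/well) were treated with compounds for 24 h at 37 C. Intracellular ATP was then measured by CellTiter-Glo luminescence after 30 min at room temperature. AC50 values came from Hill-equation fits of qHTS concentration-response data.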

[12] = Cell Viability - LYMP2-009 (AID 968); also: series mostly up to about 92 µM; nearly all actives have a fitted effect of over 55% in size
[13] = Cell Viability - LYMP2-013 (AID 970); also: series mostly up to about 92 µM; nearly all actives have a fitted effect of over 55% in size
Method in brief: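 qHTS cytotoxicity: ATP-dependent luminescence (CellTiter-Glo, 30 min room temperature) read after 24 h compound exposure at 37 C of 2500 LYMP2-013 lymphoblastoid cells per well. Concentration-response fitted with Hill equation to give AC50.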

[14] = Cell Viability - LYMP2-015 (AID 971); also: nearly all actives have a fitted effect of over 55% in size
Method in brief: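 Cytotoxicity readout: decrease in intracellular ATP (CellTiter-Glo luminescence) in 2500 LYMP2-015 lymphoblastoid cells/well after 24 h compound exposure at 37 C. Concentration-response data fitted with the standard Hill equation to give AC50.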

[15] = Cell Viability - LYMP2-017 (AID 972); also: series mostly up to about 92 µM; nearly all actives have a fitted effect of over 55% in size
Method in brief: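 CellTiter-Glo luminescence (cellular ATP, 30 min RT) measured cytotoxicity after 24 hr compound treatment at 37 C. Cells were a human lymphoblastoid line, LYMP2-017, plated at 2500/well and incubated 5 hr first; concentration-response fitted with Hill equation for AC50.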

[16] = Cell Viability - LYMP2-019 (AID 973); also: nearly all actives have a fitted effect of over 55% in size
Method in brief: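 AC50 values come from Hill-equation fits of luminescent intracellular ATP (CellTiter-Glo, 30 min, room temperature) following 24 h compound exposure at 37 C. Cells: LYMP2-019 lymphoblastoid line, 2500 per well, in complete culture medium.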

[17] = Cell Viability - LYMP2-021 (AID 974); also: nearly all actives have a fitted effect of over 55% in size
Method in brief: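 AC50 values come from Hill-equation fits to CellTiter-Glo luminescence (ATP content), read after 24 hour compound exposure at 37 C of 2500 LYMP2-021 lymphoblastoid cells/well; tetraoctylammonium bromide as positive control.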

[18] = Cell Viability - LYMP2-023 (AID 975)
Method in brief: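 Intracellular ATP, read by CellTiter-Glo luminescence, reports viability after 24 hr compound exposure at 37 C. 2500 lymphoblastoid cells/well (LYMP2-023) seeded 5 hr beforehand; Hill fits give AC50; positive control tetraoctylammonium bromide.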

[19] = Cell Viability - LYMP2-025 (AID 976); also: series mostly up to about 92 µM
Method in brief: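 Cytotoxicity read as loss of intracellular ATP (luciferase luminescence) after 24 h compound treatment at 37 C. Uses LYMP2-025 lymphoblastoid cells in 1536-well format; Hill-equation modelling gives AC50; tetraoctylammonium bromide as positive control.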

[20] = Cell Viability - LYMP2-002 (AID 977); also: series mostly up to about 92 µM
Method in brief: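 Human lymphoblastoid cells, 2500/well, complete medium; 5 h 37 C settle; compound 24 h 37 C; CellTiter-Glo, 30 min RT; luminescence. Decrease in ATP = cytotoxicity; AC50 via Hill equation.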

Measured: Potency

CN(C)CCC[C@@]1(c2ccc(F)cc2)OCc2cc(C#N)ccc21
inactive: [1]

Oc1ccc(Cl)cc1Cc1cc(Cl)ccc1O
inactive: [2] | [3] | [4] | [5] | [6]

CN1CCC[C@@H]1CCO[C@](C)(c1ccccc1)c1ccc(Cl)cc1
inactive: [1]

CN=C(N)NCCC[C@H](N)C(=O)O
inactive: [1]

CCCCC(CC)COC(=O)c1ccc(N(C)C)cc1 (stereo not given)
not listed: [1] | [4]
inactive: all other assays above

C/C=C/c1ccc(O)c(OC)c1
not listed: [1]
inactive: all other assays above

COc1cc([C@H]2Oc3cc([C@H]4Oc5cc(O)cc(O)c5C(=O)[C@@H]4O)ccc3O[C@@H]2CO)ccc1O
not listed: [1]
inactive: all other assays above

O=C(O)c1ccc(S(=O)(=O)N(Cl)Cl)cc1
not listed: [1]
inactive: all other assays above

C=C[C@H]1CN2CC[C@H]1C[C@@H]2[C@@H](O)c1ccnc2ccc(OC)cc12
not listed: [1] | [4]
inactive: all other assays above

CC(C)(C)NC[C@H](O)COc1nsnc1N1CCOCC1
inactive: [1]

NCCNc1cccc2ccccc12
not listed: [1] | [11]
inactive: all other assays above
